Experimental data from the supplement of paper PMC9262897, “Low-cost anti-mycobacterial drug discovery using engineered E. coli” (Nature Communications, 2022).
Where a name gives a salt, the structure may show the parent alone. ± gives the standard deviation of the averaged measurements.

What follows are compounds tested on E. coli TESEC Mtb Alr (assay: growth (OD600 after 10 h); higher = more growth (less inhibition)). Settings: arabinose 100 nM; compound 0.1 mM; raw OD600 reference: median of DMSO wells 0.413, cell-free background 0.052.
Method: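 TESEC Mtb Alr E. coli (ΔaraC ΔtolC ΔentC Δalr ΔdadX, arabinose-inducible Mtb Alr) or the Alr+ wild-type control strain, grown in defined M9-fructose medium without D-alanine in 96-well plates with Prestwick library compounds at 0.1 mM and 1% DMSO. Low Alr induction is 0.1 µM arabinose and high induction is 10 mM arabinose.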

Compound | growth
CCCCN(CCCC)CCC(O)c1cc2c(Cl)cc(Cl)cc2c2cc(C(F)(F)F)ccc12 (configuration not stated) [Halofantrine hydrochloride] | 0.452 ± 0.016
CO[C@@H]1[C@@H](O[C@@H]2O[C@H](C)[C@@H](O[C@H]3C[C@@](C)(O)[C@@H](OC(=O)CC(C)C)[C@H](C)O3)[C@H](N(C)C)[C@H]2O)[C@@H](CC=O)C[C@@H](C)[C@@H](O)/C=C/C=C/C[C@@H](C)OC(=O)C[C@H]1OC(C)=O [Josamycin] | 0.0755 ± 0.021
Cc1ccccc1C(OCCN(C)C)c1ccccc1 (configuration not stated) [Orphenadrine hydrochloride] | 0.412 ± 0.013
O=C(NCC1CCCCN1)c1cc(OCC(F)(F)F)ccc1OCC(F)(F)F (configuration not stated) [Flecainide acetate] | 0.412 ± 0.011
C[C@]12CC[C@@H]3c4ccc(O)cc4C[C@@H](CCCCCCCCC[S+]([O-])CCCC(F)(F)C(F)(F)F)[C@H]3[C@@H]1CC[C@@H]2O (some centres not stated) [Fulvestrant] | 0.413 ± 0.03
CN1CCN(CC(=O)N2c3ccccc3C(=O)Nc3cccnc32)CC1 [Pirenzepine dihydrochloride] | 0.4155 ± 0.0034
CCCCC(=O)N(Cc1ccc(-c2ccccc2-c2nnn[nH]2)cc1)[C@H](C(=O)O)C(C)C [Valsartan] | 0.422 ± 0.016
CCOc1ccccc1OCC1CNCCO1 (configuration not stated) [Viloxazine hydrochloride] | 0.406 ± 0.011
Cc1nc2n(c(=O)c1CCN1CCC(c3noc4cc(F)ccc34)CC1)CCCC2 [Risperidone] | 0.397 ± 0.014
C=C1C(=O)O[C@H]2[C@H]1CC/C(C)=C/CC[C@@]1(C)O[C@@H]21 [Parthenolide] | 0.404 ± 0.013
CC(C(O)c1ccc(O)cc1)N1CCC(Cc2ccccc2)CC1 (configuration not stated) [Ifenprodil tartrate] | 0.409 ± 0.011
O=C(c1ccc(F)cc1)C1CCN(CCn2c(=O)[nH]c3ccccc3c2=O)CC1 [Ketanserin tartrate hydrate] | 0.407 ± 0.011
COc1cc2nc(N(C)CCCNC(=O)C3CCCO3)nc(N)c2cc1OC (configuration not stated) [Alfuzosin hydrochloride] | 0.4 ± 0.013
CN(C)C(=O)C(CCN1CCC(O)(c2ccc(Cl)cc2)CC1)(c1ccccc1)c1ccccc1 [Loperamide hydrochloride] | 0.4189 ± 0.00099
CNCCC=C1c2ccccc2C=Cc2ccccc21 [Norcyclobenzaprine] | 0.419 ± 0.011
O=S(=O)(O)c1cc(O)ccc1O [Ethamsylate] | 0.41 ± 0.015

Compound | growth
N[C@@H]1CONC1=O [D-cycloserine] | 0.0455 ± 0.00047
Clc1ccc(CO/N=C(\Cn2ccnc2)c2ccc(Cl)cc2Cl)c(Cl)c1 [Oxiconazole Nitrate] | 0.095 ± 0.058
COc1cc(NS(=O)(=O)c2ccc(N)cc2)ncn1 [Sulfamonomethoxine] | 0.422 ± 0.0097
C[C@@H]1NC(=O)NC1=O [Methylhydantoin-5-(L)] | 0.411 ± 0.016
Cn1c(=O)c2c(ncn2CC(=O)O)n(C)c1=O [Acefylline] | 0.408 ± 0.007
CCC(=O)O[C@]1(C(=O)SCF)[C@H](C)C[C@H]2[C@@H]3C[C@H](F)C4=CC(=O)C=C[C@]4(C)[C@@]3(F)[C@@H](O)C[C@@]21C [Fluticasone propionate] | 0.453 ± 0.01
Cn1c(=O)c2c(ncn2CCO)n(C)c1=O [Etofylline] | 0.414 ± 0.0083
CCOC(=O)[C@H](CCc1ccccc1)N[C@@H](C)C(=O)N1CCC[C@H]1C(=O)O [Enalapril maleate] | 0.412 ± 0.011
CCC[C@@H]1C[C@@H](C(=O)N[C@@H]([C@H]2O[C@H](SC)[C@H](O)[C@@H](O)[C@H]2O)[C@@H](C)O)N(C)C1 [Lincomycin hydrochloride] | 0.443 ± 0.0099
CC(C)(C)NC[C@H](O)COc1nsnc1N1CCOCC1 [Timolol maleate salt] | 0.401 ± 0.015
CC(C)NCC(O)COc1ccc(COCCOC(C)C)cc1 (configuration not stated) [Bisoprolol fumarate] | 0.409 ± 0.016
c1ccc2c(CC3=NCCN3)cccc2c1 [Naphazoline hydrochloride] | 0.41 ± 0.0069
CC(=O)OCC(=O)[C@@]1(O)CC[C@H]2[C@@H]3CCC4=CC(=O)CC[C@]4(C)[C@@]3(F)[C@@H](O)C[C@@]21C [Fludrocortisone acetate] | 0.401 ± 0.0079
O=P(O)(O)C(O)(Cn1ccnc1)P(=O)(O)O [Zoledronic acid hydrate] | 0.421 ± 0.011
Cc1c(N(C)C)c(=O)n(-c2ccccc2)n1C [Amidopyrine] | 0.412 ± 0.0055
C=C1/C(=C\C=C2/CCC[C@]3(C)[C@@H]([C@H](C)/C=C/[C@@H](O)C4CC4)CC[C@@H]23)C[C@@H](O)C[C@@H]1O [Calcipotriene] | 0.234 ± 0.12
